Screening data as filed in PubChem.
The list is not random: actives were taken first. Their share in the collection is about 7.1%.
IL-1B inflam inh = qHTS for Inhibitors of Inflammasome Signaling: IL-1-beta AlphaLISA Primary Screen; THP-1 LPS/ATP IL-1B secretion, AlphaLISA, 16 h; active compounds read low; activity change, % at 57.5 µM; 4.7% of 360,000 active; AID 743279, 2014; in the data active means activity change below about -50%; inconclusive means mostly about -30% to -49%
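Secreted IL-1B measured by AlphaLISA bead assay after 16 h compound exposure of THP-1 cells; compounds (final up to 57.5 uM) added 1 h before LPS (250 ng/mL) and ATP (1.25 mM) stimulation; lower signal means less secretion.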
MCF10A rerep = A quantitative high throughput screen for small molecules that induce DNA re-replication in MCF 10a normal breast cells; MCF 10A DNA re-replication, Hoechst nuclear intensity, 48 h; Potency, µM (top dose mostly 46.1 µM), hits mostly activators; 2.9% of 350,000 active; AID 624296, 2012; further: nearly all actives have a fitted effect of over 50% in size
S2 tox = Viability Counterscreen for Primary qHTS for Inhibitors of ATXN expression. S2 cells (HEK-293 line with an ATXN2-luciferase reporter) viability, CellTiter-Fluor protease fluorescence, 24 h. Potency, µM (series often up to 56.7 µM), hits mostly cytotoxic. 0.49% of 400,000 active; further: nearly all actives have a fitted effect of over 40% in size
SW480 rerep = A quantitative high throughput screen for small molecules that induce DNA re-replication in SW480 colon adenocarcinoma cells. SW480 DNA re-replication, Hoechst DNA content imaging, 48 h. Potency, µM (series often up to 46.1 µM), usual class: activators. 1.8% of 340,000 active; further: nearly all actives have a fitted effect of over 55% in size
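Hoechst fluorescence of nuclei (405 nm excitation, 500-530 nm emission) measured by plate-scanning imager after 48 hr compound exposure at 37 C; re-replication scored as increased number of nuclei with elevated intensity.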
ATXN2 expr inh = Primary qHTS for Inhibitors of ATXN expression | HEK-293 ATXN2-luciferase reporter, luminescence, 24 h | Potency, µM (titrated, usually from 57 µM), usual class: inhibitors | 0.72% of 360,000 active | AID 1745845, 2022; further: nearly all actives have a fitted effect of over 55% in size
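ATXN2-luciferase reporter cells (luciferase flanked by upstream and downstream ATXN2 gene portions) were treated 24 h at 37 °C with compounds at up to 57 uM. SteadyGlo luminescence gave expression; GF-AFC fluorescence gave viability.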
PINK1 expr mod = A Quantitative High throughput Screen to Identify Chemical Modulators of PINK1 Expression | PINK1 immunofluorescence, high-content cytometry, 24 h | Potency, µM (doses to about 76.6 µM), hits mostly activators | 0.2% of 410,000 active; active means well fitted activation curve with a large enough effect; inconclusive means small, poorly fitted or top-dose-only effect; cell line not stated here; further: nearly all actives have a fitted effect of over 65% in size
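Fluorescence from anti-PINK1 antibody, together with nuclear and cell stains, was scanned on a laser-scanning cytometer. Before staining, stable-line cells were incubated 24 hours with compounds at 5 concentrations; primary antibody 12 h at 10 degrees C.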
Each line names hits and unclear results; the compound was inactive in the other large screens. Unless noted, the call rests on the fitted dose curve; in most records, active means well fitted curve in the direction sought with a large enough effect; inconclusive means small, poorly fitted or top-dose-only effect, or another doubt; inactive means no such curve, though single readings can be large; an effect the other way counts as inactive or inconclusive.

CN(CC(=O)Nc1cccc(F)c1)C(=O)CCCN1C(=O)c2cccc3cccc(c23)C1=O	IL-1B inflam inh -65.1
CC(=O)/C(N=Nc1ccc(C(=O)O)cc1[N+](=O)[O-])=C(\C)O	none (no result: ATXN2 expr inh)
CCCCCCCCCCCCCCC[C@H](O)[C@@H](N)CO	none (no result: IL-1B inflam inh, MCF10A rerep, SW480 rerep, PINK1 expr mod)
CCCN1C(=O)/C(=C/c2ccncc2)SC1=S	none
CNCCCC1Sc2ccccc2Oc2ccccc21 (centres undefined)	IL-1B inflam inh -73, SW480 rerep inconclusive, ATXN2 expr inh inconclusive
O=C(NCCCN1CCOCC1)c1cc2c(=O)[nH]c3ccccc3c2s1	IL-1B inflam inh -50
COc1ccc(-c2nnc3sc(-c4cccs4)nn23)cc1OC	IL-1B inflam inh -52, MCF10A rerep inconclusive
Cc1ccc(S(=O)(=O)N2C[C@H]3C(=O)C[C@@H](c4ccccc4)N(S(C)(=O)=O)[C@H]3C[C@H]2c2ccccc2)cc1	IL-1B inflam inh -92, S2 tox inconclusive, ATXN2 expr inh inconclusive (no result: MCF10A rerep, SW480 rerep)
COc1ccc(NC(=O)CN(C)C(=O)c2ccc(N3CCCCC3)c([N+](=O)[O-])c2)cc1	none
COc1ccc(Cc2[nH]n3c(=O)cc(C(C)C)nc3c2-c2ccccc2)cc1	MCF10A rerep 2.59µM, S2 tox inconclusive, SW480 rerep 10.3µM, ATXN2 expr inh 22.4µM, PINK1 expr mod inconclusive
COc1ccc(C2C(C#N)=C(N)Oc3c2ccc2cccnc32)cc1OC (centres undefined)	MCF10A rerep 4.6µM, SW480 rerep 1.6µM
COc1ccc(C(=O)/C=C/Nc2ccc(NC(C)=O)cc2)cc1OC	none
O=C(Cn1cnc2c(nnn2Cc2ccc(F)cc2)c1=O)Nc1ccc2c(c1)OCCO2	MCF10A rerep 16µM, SW480 rerep inconclusive (no result: ATXN2 expr inh)
COc1ccc(CCn2c(=N)c(C(=O)NCc3ccco3)cc3c(=O)n4ccccc4nc32)cc1OC	IL-1B inflam inh inconclusive, S2 tox inconclusive (no result: ATXN2 expr inh)
C=C(C)COc1ccc(-c2[nH]ncc2Oc2ccccc2OCC)c(O)c1	IL-1B inflam inh -63, MCF10A rerep 16µM, SW480 rerep inconclusive, ATXN2 expr inh inconclusive
CC(=O)Oc1ccccc1/C=C/c1ccc2ccccc2[n+]1C	IL-1B inflam inh -57.1, MCF10A rerep inconclusive, S2 tox inconclusive (no result: ATXN2 expr inh)
O=c1c(Cl)c(NCCCO)cnn1-c1nc2ccccc2[nH]1	IL-1B inflam inh -117.3, MCF10A rerep 2.91µM, S2 tox inconclusive, SW480 rerep inconclusive, ATXN2 expr inh inconclusive
O=C(O)c1ccc(/C=N\Nc2ccc(S(=O)(=O)N3CCOCC3)cc2[N+](=O)[O-])cc1	none
Cc1nn(-c2ccccc2)c(N2CCCC2)c1/C=N/NC(=O)c1cc(-c2ccccc2)nc2ccccc12	MCF10A rerep inconclusive
CCOC(=O)Cc1ccc(NC(=O)N2CC(C)Oc3ccc(Cl)cc32)cc1 (centres undefined)	none (no result: IL-1B inflam inh, MCF10A rerep, S2 tox, SW480 rerep, ATXN2 expr inh)
COc1ccc(C)cc1NC(=O)C(=O)NNC(=O)COc1ccc(Cl)cc1	MCF10A rerep 21µM
O=[N+]([O-])c1ccc(NN=Cc2ccccc2O)nc1	MCF10A rerep inconclusive, SW480 rerep 2.6µM, ATXN2 expr inh inconclusive (no result: S2 tox)
Cc1ccc(CN2C(=O)C3CCCN3c3ncccc32)cc1 (centres undefined)	MCF10A rerep 23µM, SW480 rerep inconclusive (no result: ATXN2 expr inh)
Cc1ccccc1NC1=C(Cl)C(=O)OC1OC(=O)c1ccco1 (centres undefined)	IL-1B inflam inh inconclusive, S2 tox inconclusive, ATXN2 expr inh inconclusive
CCCC[n+]1ccn(-c2nc3ccccc3nc2[N-]S(=O)(=O)c2cccs2)c1	MCF10A rerep inconclusive, SW480 rerep 16.4µM (no result: IL-1B inflam inh)
Cc1oc(-c2ccccc2)nc1CCC(=O)c1ccc(CC2SC(=O)NC2=O)cc1 (centres undefined)	none (no result: IL-1B inflam inh, MCF10A rerep, SW480 rerep, PINK1 expr mod)
NS(=O)(=O)c1ccc(CNC(=S)NCc2ccc(F)cc2)cc1	IL-1B inflam inh active
COC(=O)c1cc(C)nc(Nc2nc(C(N)Cc3ccc(F)cc3)cs2)n1 (centres undefined)	none (no result: MCF10A rerep, SW480 rerep)
COc1cccc(CNCCSc2nnnn2C)c1OCc1ccc(F)cc1	none (no result: IL-1B inflam inh, MCF10A rerep, SW480 rerep)
Cc1ccccc1C(=O)N1CCN(CCc2ccccn2)CC1	none (no result: IL-1B inflam inh, MCF10A rerep, SW480 rerep)
Cc1cc(C)cc(C(=O)N(CCc2ccccc2)C2CC3CCC(C2)N3C)c1 (centres undefined)	IL-1B inflam inh -64.9, MCF10A rerep inconclusive, SW480 rerep inconclusive
CC(=O)Nc1cc(-c2cccc(C(=O)NCCN(C)C)c2)cn2c(-c3ccc(S(C)(=O)=O)cc3)cnc12	none (no result: MCF10A rerep, SW480 rerep)
Cc1ccc2nsnc2c1NC(=O)c1ccc([N+](=O)[O-])o1	IL-1B inflam inh -92, MCF10A rerep 21µM
CCOC(=O)CNC(c1ccccc1)c1cc(Br)ccc1NC(C)=O (centres undefined)	SW480 rerep 2.9µM, ATXN2 expr inh inconclusive
COc1cccc(C(c2sc3nc(-c4ccco4)nn3c2O)N2CCOCC2)c1 (centres undefined)	none (no result: IL-1B inflam inh, MCF10A rerep, SW480 rerep)
CC1CCCC(C)N1C(=O)c1cccc2c1-c1ccccc1/C2=N/O (centres undefined)	none
O=S(=O)(NCCS(=O)(=O)N1CCN(c2ccccc2F)CC1)c1ccc(Cl)cc1	none (no result: IL-1B inflam inh, MCF10A rerep, S2 tox, SW480 rerep, ATXN2 expr inh)
COc1cc(-c2cc(NC(C)=O)c3ncc(-c4ccc(C(C)=O)cc4)n3c2)cc(OC)c1OC	IL-1B inflam inh -64 (no result: MCF10A rerep, SW480 rerep)
